# Reference: PubChem BioAssay AID1159580 (chemical genetic matrix, 2015)
# “And” between values parts separate entries of the source, which are not always exact repeats. Equal values may be shown once. Among all 5,500 compounds or so, about 2,000 (36%) were called active. About 18% were inconclusive and are not listed. This is one part of the list. Unmarked numbers belong to inactive results. No stated cut-off is given here; in the data, active means normalized growth mostly below about 0.91 (no sharp cut-off); inconclusive means no clear call, values can overlap the other calls; inactive means mostly above about 0.92.
# Assay: chemical genetic growth profiling, strain panel (AID 1159580);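 further: tested at 20 µM; growth read once vehicle control cultures reached saturation at 30 °C; 1 = growth at the plate median or of vehicle wells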
# Settings: S. cerevisiae deletion strains, growth OD
smiles,measurement,setting,value
Nc1ncnc2c1ncn2C1O[C@H](COP(=O)(O)O)[C@@H](O)[C@H]1O (stereo partly specified),normalized growth,"locus YAL013W, strain DEP1, stronger effect = lower value",1.01
same,normalized growth,"locus YAL021C, strain ccr4, stronger effect = lower value",0.996
same,normalized growth,"locus YAL026C, strain drs2, stronger effect = lower value",1
same,normalized growth,"locus YAL030W, strain snc1, stronger effect = lower value",0.997
same,normalized growth,"locus YBL061C, strain skt5, stronger effect = lower value",0.999
same,normalized growth,"locus YBR009C, strain hhf1, stronger effect = lower value",0.95
same,normalized growth,"locus YBR021W, strain FUR4, stronger effect = lower value",1.01
same,normalized growth,"locus YBR023C, strain chs3, stronger effect = lower value",0.99
same,normalized growth,"locus YBR171W, strain sec66, stronger effect = lower value",1
same,normalized growth,"locus YBR229C, strain ROT2, stronger effect = lower value",1.01
same,normalized growth,"locus YBR231C, strain swc5, stronger effect = lower value",1.01
same,normalized growth,"locus YBR279W, strain paf1, stronger effect = lower value",0.999
same,normalized growth,"locus YCL011C, strain gbp2, stronger effect = lower value",0.991
same,normalized growth,"locus YCL016C, strain dcc1, stronger effect = lower value",0.982
same,normalized growth,"locus YCL029C, strain bik1, stronger effect = lower value",0.523 (active)
same,normalized growth,"locus YCL069W, strain vba3, stronger effect = lower value",0.996
same,normalized growth,"locus YCR088W, strain abp1, stronger effect = lower value",0.988
same,normalized growth,"locus YDL005C, strain med2, stronger effect = lower value",1.03
same,normalized growth,"locus YDL035C, strain GPR1, stronger effect = lower value",1.04
same,normalized growth,"locus YDL040C, strain nat1, stronger effect = lower value",1
same,normalized growth,"locus YDL074C, strain BRE1, stronger effect = lower value",1.03
same,normalized growth,"locus YDL101C, strain DUN1, stronger effect = lower value",1.01
same,normalized growth,"locus YDL134C, strain PPH21, stronger effect = lower value",1.02
same,normalized growth,"locus YDL185W, strain tfp1, stronger effect = lower value",0.992
same,normalized growth,"locus YDL192W, strain arf1, stronger effect = lower value",0.811 (active)
same,normalized growth,"locus YDR001C, strain nth1, stronger effect = lower value",0.997
same,normalized growth,"locus YDR069C, strain doa4, stronger effect = lower value",1.04
same,normalized growth,"locus YDR101C, strain arx1, stronger effect = lower value",0.589 (active)
same,normalized growth,"locus YDR137W, strain rgp1, stronger effect = lower value",1
same,normalized growth,"locus YDR150W, strain NUM1, stronger effect = lower value",1.02
same,normalized growth,"locus YDR159W, strain sac3, stronger effect = lower value",0.95
same,normalized growth,"locus YDR162C, strain NBP2, stronger effect = lower value",1.01
same,normalized growth,"locus YDR195W, strain ref2",1.01
same,normalized growth,"locus YDR297W, strain sur2, stronger effect = lower value",1.01
same,normalized growth,"locus YDR318W, strain mcm21, stronger effect = lower value",0.73 (active)
same,normalized growth,"locus YDR334W, strain swr1, stronger effect = lower value",1
same,normalized growth,"locus YDR335W, strain msn5, stronger effect = lower value",1
same,normalized growth,"locus YDR388W, stronger effect = lower value",0.209 (active)
same,normalized growth,"locus YDR392W, strain spt3, stronger effect = lower value",0.95
same,normalized growth,"locus YDR502C, strain sam2, stronger effect = lower value",0.632 (active)
same,normalized growth,"locus YEL003W, strain gim4, stronger effect = lower value",1
same,normalized growth,"locus YEL037C, strain rad23, stronger effect = lower value",0.993
same,normalized growth,"locus YEL061C, strain CIN8 (second series), stronger effect = lower value",1
same,normalized growth,"locus YEL061C, strain CIN8, stronger effect = lower value",1.01
same,normalized growth,"locus YER015W, strain faa2, stronger effect = lower value",0.987
same,normalized growth,"locus YER016W, strain bim1, stronger effect = lower value",0.97
same,normalized growth,"locus YER110C, stronger effect = lower value",0.798 (active)
same,normalized growth,"locus YER111C, strain swi4, stronger effect = lower value",0.991
same,normalized growth,"locus YER155C, strain BEM2 (second series), stronger effect = lower value",1.05
same,normalized growth,"locus YER155C, strain BEM2, stronger effect = lower value",1.01
same,normalized growth,"locus YER167W, strain BCK2, stronger effect = lower value",1.03
same,normalized growth,"locus YFR010W, strain ubp6, stronger effect = lower value",1.01
same,normalized growth,"locus YGL078C, strain dbp3, stronger effect = lower value",0.993
same,normalized growth,"locus YGL086W, strain mad1, stronger effect = lower value",0.74 (active)
same,normalized growth,"locus YGL167C, strain pmr1, stronger effect = lower value",1
same,normalized growth,"locus YGL173C, strain kem1, stronger effect = lower value",0.995
same,normalized growth,"locus YGL227W, strain vid30, stronger effect = lower value",1.01
same,normalized growth,"locus YGL240W, strain doc1, stronger effect = lower value",1.04
same,normalized growth,"locus YGL248W, strain PDE1, stronger effect = lower value",1.02
same,normalized growth,"locus YGL253W, strain hxk2, stronger effect = lower value",0.972
same,normalized growth,"locus YGR078C, strain PAC10, stronger effect = lower value",1.02
same,normalized growth,"locus YGR135W, strain pre9, stronger effect = lower value",0.776 (active)
same,normalized growth,"locus YGR229C, strain SMI1, stronger effect = lower value",1.03
same,normalized growth,"locus YGR252W, strain gcn5, stronger effect = lower value",0.987
same,normalized growth,"locus YHR013C, strain ard1, stronger effect = lower value",0.965
same,normalized growth,"locus YHR027C, strain rpn1, stronger effect = lower value",1
same,normalized growth,"locus YHR030C, strain SLT2, stronger effect = lower value",1.01
same,normalized growth,"locus YHR079C, strain IRE1 (second series), stronger effect = lower value",0.345 (active)
same,normalized growth,"locus YHR079C, strain IRE1, stronger effect = lower value",1.02
same,normalized growth,"locus YHR094C, strain hxt1, stronger effect = lower value",0.955
same,normalized growth,"locus YHR129C, strain ARP1, stronger effect = lower value",1.01
same,normalized growth,"locus YHR142W, strain chs7, stronger effect = lower value",1.01
same,normalized growth,"locus YHR200W, strain rpn10, stronger effect = lower value",0.911 (active)
same,normalized growth,"locus YIL066C, strain RNR3, stronger effect = lower value",1.03
same,normalized growth,"locus YIL073C, strain SPO22, stronger effect = lower value",1.03
same,normalized growth,"locus YIL125W, strain kgd1, stronger effect = lower value",0.999
same,normalized growth,"locus YIR030C, strain dcg1, stronger effect = lower value",0.648 (active)
same,normalized growth,"locus YJL092W, strain hpr5, stronger effect = lower value",1
same,normalized growth,"locus YJL095W, strain BCK1 (second series), stronger effect = lower value",0.996
same,normalized growth,"locus YJL095W, strain BCK1, stronger effect = lower value",0.99 and 0.989
same,normalized growth,"locus YJL115W, strain asf1, stronger effect = lower value",0.998
same,normalized growth,"locus YJL129C, strain trk1, stronger effect = lower value",1
same,normalized growth,"locus YJL134W, strain LCB3, stronger effect = lower value",1.01
same,normalized growth,"locus YJL154C, strain vps35, stronger effect = lower value",0.999
same,normalized growth,"locus YJL164C, strain tpk1, stronger effect = lower value",0.967
same,normalized growth,"locus YJL166W, strain qcr8, stronger effect = lower value",1.03
same,normalized growth,"locus YJL168C, strain set2, stronger effect = lower value",0.927 (active)
same,normalized growth,"locus YJL187C, strain SWE1 (second series), stronger effect = lower value",1.03
same,normalized growth,"locus YJL187C, strain SWE1, stronger effect = lower value",0.996
same,normalized growth,"locus YJR043C, strain POL32, stronger effect = lower value",1
same,normalized growth,"locus YJR066W, strain TOR1, stronger effect = lower value",0.965
